PubChem BioAssay AID624202 (National Center for Advancing Translational Sciences (NCATS), 2012)
The whole screen tested about 380,000 compounds, of which about 4,000 (1.1%) were called active. Not shown: some 3% with an inconclusive outcome. Calls come from the whole dose curve; as a rule, active = well fitted activation curve with a large enough effect; inconclusive = small, poorly fitted or top-dose-only effect; inactive = no such curve, though single readings can be large or run the other way. Shown is part of a subset that was picked to be rich in actives.

test: qHTS Assay to Identify Small Molecule Activators of BRCA1 Expression; settings: MCF7-BRCA1-FFLuc reporter, luminescence, 48 h; series mostly up to 46.1 µM; activation: at the top concentration; note: nearly all actives have a fitted effect of over 80% in size
Summary of the method: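 48 h compound treatment of MCF7-BRCA1-FFLuc cells (phenol-red free MEM, 37 °C), then 15 min with luciferase substrate and luminescence imaging.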
Potency is the fitted concentration of half-maximal effect.

activation, inactive:
O=C(NCCCn1ccnc1)c1cc2c(s1)CCCC2 0.602%
COc1ccc(CN2C(=O)C(NC(=O)c3cccc(C)c3)(C(F)(F)F)N=C2c2ccccc2)cc1 (stereo not drawn) -23%
COc1ccccc1CNC(=O)CCCCn1c(=O)c2ccccc2n(CC(=O)Nc2cc(Cl)ccc2C)c1=O -20.3%
Cc1cc(C)cc(NC(=O)CSc2ccccc2)c1 65%
Cc1cccc(NC(=O)COC(=O)c2ccccc2OCc2cccc(Br)c2)c1 0%
COc1cccc(C(=O)NCC(=O)OCc2cc(=O)n3ccsc3n2)c1 23.2%
CCOc1ccc(N(C)S(=O)(=O)c2cc(-c3cnc(C)o3)ccc2OC)cc1 -1.24%
CCOc1ccc(CCNC(=O)c2cc3c(=O)n(C)c4ccccc4c3n2C)cc1 4.71%
O=C(O)c1cccnc1NC1CCCC1 0.755%
COc1ccc(Cl)cc1S(=O)(=O)Nc1cccc(C(=O)O)c1 4.55%
CCCCNC(=O)Cn1c(SCc2cccc(Cl)c2)nc2ccncc21 0%
O=C(Nc1ccccc1C(F)(F)F)c1nc(S(=O)(=O)Cc2ccccc2F)ncc1Cl -78.4%
COc1ccc(-n2nnc(-c3nsc(NC(=O)c4ccc(C)c(C)c4)n3)c2C)cc1Cl -0.247%
CCn1cc2nc(SCc3ccccc3Cl)n(CCc3ccccc3)c(=O)c2n1 0%
CCOc1ccc(OCC)c(NC(=O)CN(c2ccc(C)cc2)S(=O)(=O)c2c(C)n[nH]c2C)c1 -79.3%
COc1ccc2nc(SCC(=O)Nc3c(C)cc(C)cc3C)[nH]c2c1 4.09%
O=C(Cn1c(=O)n(-c2ccc(F)cc2)c(=O)c2sc3ccccc3c21)NC1CCCC1 -12.4%
Cc1c(CCO)sc[n+]1CC(=O)c1ccc2ccccc2c1 16.3%
O=C(CSc1nc2ccccc2c(=O)n1-c1ccccc1F)N1CCOCC1 -6.09%
CCCCOc1ccc(C(=O)NO)cc1 -15.2%
CCN=C1S/C(=C\c2cc(Br)ccc2OCC(=O)OCC)C(=O)N1CC -28.2%
CC(=O)c1ccc(NC(=O)c2nc3nc(C)cc(C(F)F)n3n2)cc1 21.9%
COc1cc(OC)cc(-c2nc3nc(C)c(CCC(=O)Nc4ccc(C)cc4)c(C)n3n2)c1 -2.52%
O=C(COC(=O)Cc1ccc(Cl)cc1Cl)NCc1ccco1 1.86%
O=C(Nc1cc(-c2nc3ccccc3o2)ccc1Cl)c1cc([N+](=O)[O-])ccc1N1CCOCC1 10.8%
COc1cc(C)ccc1OCCSc1nc2ccc(NC(=O)c3ccc(C)cc3)cc2s1 -0.298%
Cc1cccc(C)c1NC(=O)CNC(=O)Cc1ccc(Br)cc1 -3.53%
Cc1ccc(CCNC(=O)Cn2c(-c3cccs3)cc3cc(F)ccc32)cc1 0.969%
Cc1nn(CC(=O)Nc2ccc3c(c2)nc(CN2CCCCC2)n3C)c(=O)c2ccccc12 -21.1%
O=C(Cn1c(=O)n(Cc2cccs2)c(=O)c2cccnc21)Nc1ccc(F)cc1 -25.9%
O=C(Nc1cnn(Cc2ccc(Cl)cc2)c1)C1CCCC1 7.68%
CCn1c(SCC(=O)Nc2sc(C)c(C)c2C#N)nnc1C1CC1 4.48%
O=C1COc2ccc(-c3csc(-c4ccc(Cl)cc4)n3)cc2N1 -0.092%
Cn1c(CCN2CCN(c3ccccn3)CC2)nc2cc(NS(=O)(=O)c3ccc(F)cc3)ccc21 -8.24%
COCCN(C(=O)C(C)C)c1nnc(-c2ccc(C(C)(C)C)cc2)s1 11.9%
COc1ccc(N(CC(=O)NC(C)(C)C)C(=O)c2ccco2)cc1 1.11%
CN(C(=N)N)c1ccc(/C=C2\C=Cc3ccccc32)cc1 45.5%
CN(c1ccc(C(=O)N2CCc3ccccc3C2)cc1)S(C)(=O)=O 41.3%
CCCCCN1CC(O)=C(c2nc(-c3ccc(Cl)cc3)cs2)C1=N 3.59%
Cc1ccc(CN(C(=O)c2ccccc2[N+](=O)[O-])c2ccccn2)cc1 0%
CC1CCN(c2ccc(C(=O)Nc3nnc(C4CC4)s3)cc2[N+](=O)[O-])CC1 13.3%
O=C(COC(=O)c1ccccc1C(=O)c1ccccc1)c1ccco1 2.69%
C=CCn1c(SCc2nnc(-c3ccccc3)o2)nnc1C(O)c1ccccc1 (stereo not drawn) 1.72%
COc1ccc(-c2cc(C(F)(F)F)n3nc(-c4ccccc4)cc3n2)cc1OC -55.7%
CCOc1ccc(NC(=O)Nc2ccc(N(C)C(C)=O)cc2)cc1 -10.8%
Cc1ccc(OCc2cc(C(=O)N(C)CCn3ccnc3C)no2)cc1C 33.8%
CCOc1ccc(CCNC(=O)c2csc3c2CCCCC3)cc1 -1.32%
CN(C)c1ccc(C(CC(=O)O)C(=O)O)cc1 (stereo not drawn) -8.28%
CNc1ccc(-c2nc(-c3ccccc3C)no2)cc1[N+](=O)[O-] -0.0312%
COc1ccc(Nc2ncc(C(=O)Nc3cc(C)ccc3OC)c3ccccc23)cc1 -69.1%
Cc1cc2c(cc1S(=O)(=O)CCC(=O)Nc1ccc(OC(F)(F)F)cc1)OCC(=O)N2 6.63%
Cc1cccc(NC(=O)N2CCN(C)c3ncccc32)c1C 9.79%
CN(C)Cc1c(O)ccc2c(=O)c(-c3ccccc3Cl)coc12 -3.77%
COC(=O)[C@H](Cc1ccccc1)NC(=O)Nc1ccc(S(N)(=O)=O)cc1 -8.89%
COc1cc(Cl)c(C)cc1NC(=O)CN1CCCCCC1 15.9%
Cc1cnc(C(=O)OCC(=O)N2CCc3ccccc32)cn1 45.7%

Potency, active:
N/C(=N\OC(=O)CCC1CCCCC1)c1ccccn1 7.94 µM
O=C(c1noc2c1CCCC2)N1CCc2ccccc2C1 5.62 µM
CCC(CC)c1nnc(NC(=O)C2=COCCO2)s1 10 µM
CCOc1ccc(C(O)Cc2nc3ccccc3n2C)cc1 (stereo not drawn) 12.6 µM
CC(=O)Nc1cccc(-c2cnc3ccccc3n2)c1 3.98 µM
Cc1ccc(-c2nc(C#N)c(NCCCn3ccnc3)o2)cc1 4.47 µM
COc1ccc(-c2noc(-c3cccc(OC)c3OC)n2)cc1OC 3.98 µM
COc1ccc(-c2csc(Nc3cccc(C)n3)n2)cc1OC 2.82 µM
O=C(NC(=S)Nc1ccc(Cl)cc1Cl)C1CC1 3.16 µM
Fc1ccc2nc(N3CCCCC3)sc2c1 4.47 µM
O=C(Nc1ccc(O)cc1)c1ccc(NC(=O)c2ccco2)cc1 3.16 µM

Potency, inactive:
COc1ccc(/C=C/c2ccccn2)cc1OC
